Sm TGR inh = qHTS Assay for the Inhibitors of Schistosoma Mansoni Peroxiredoxins | Schistosoma mansoni thioredoxin glutathione reductase (TGR), Q962Y6 | purified TGR, DTNB reduction, TNB absorbance 405 nm | Potency, µM (titrated, usually from 114 µM), inactives show at the top dose activity change, negative = inhibition, most hits filed as inhibitors | 360,000 tested, 3% active | AID 485364, 2010; also: potency is read from the fitted curve at half-maximal effect; nearly all actives have a fitted effect of over 60% in size
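Kinetic colorimetric format: TGR-catalysed, NADPH-driven DTNB reduction monitored via TNB absorbance. Enzyme dispensed at 20 nM; compound exposure 15 min at room temperature before reaction start.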
Pf growth 96h = Primary qHTS for delayed death inhibitors of the malarial parasite plastid, 96 hour incubation | 320,000 tested, 6.9% active | Potency, µM (titrated, usually from 28.7 µM), for inactives: at the highest dose activity change, negative = inhibition, usual class: inhibitors | AID 504834, 2011 | P. falciparum luciferase reporter growth, 96 h; also: potency is read from the fitted curve at half-maximal effect
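Two-generation exposure (96 h) targets delayed-death phenotype. Reporter parasites carrying integrated firefly luciferase, in red cells at 2% hematocrit and 0.05% parasitemia final, kept at 37 C, 5% CO2; luminescence loss indicates inhibition.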
Pf growth 48h = Primary qHTS for delayed death inhibitors of the malarial parasite plastid, 48 hour incubation | P. falciparum luciferase growth in erythrocytes, 48 h | Potency, µM (highest dose often 28.7 µM), without a hit: at the highest dose activity change, negative = inhibition, usual class: inhibitors | 310,000 tested, 5.9% active; also: potency is read from the fitted curve at half-maximal effect
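Luciferase-expressing parasites in RBCs, 2% Hct / 0.1% parasitemia final; RPMI 1640 + 0.5% Albumax; 37 C, 5% CO2, one generation; luminescence read-out, lower signal = inhibition.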
HCMV antiviral = qHTS Assay for inhibitors of the human cytomegalovirus (HCMV); 410,000 tested, 4.5% active; HFF cells, HCMV-luciferase reporter, 72 h; hits give low values; activity change, negative = inhibition, % at 57.5 µM; in the data active = activity change below about -60%; inconclusive = no clear call, values can overlap the other calls; inactive = above about -39%
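Luciferase read-out from HCMV-luciferase-infected HFFs (MOI 1 PFU/cell) 72 h post infection at 37C; compounds added after 16 h cell attachment; activity normalized between buffer-only basal and Salinomycin (10uM) inhibitor controls.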
FBPA Giardia inh = qHTS Assay for Inhibitors of Fructose-1,6-bisphosphate Aldolase from Giardia Lamblia | AID 2451, 2010 | purified Giardia FBPA | A8B2U2 | Potency, µM (highest dose often 59.6 µM), for the others: at the highest dose activity, negative = inhibition, most hits filed as inhibitors | 290,000 tested, 0.71% active; also: potency is read from the fitted curve at half-maximal effect; nearly all actives have a fitted effect of over 55% in size
Target sequence (A8B2U2 whole entry, looked up): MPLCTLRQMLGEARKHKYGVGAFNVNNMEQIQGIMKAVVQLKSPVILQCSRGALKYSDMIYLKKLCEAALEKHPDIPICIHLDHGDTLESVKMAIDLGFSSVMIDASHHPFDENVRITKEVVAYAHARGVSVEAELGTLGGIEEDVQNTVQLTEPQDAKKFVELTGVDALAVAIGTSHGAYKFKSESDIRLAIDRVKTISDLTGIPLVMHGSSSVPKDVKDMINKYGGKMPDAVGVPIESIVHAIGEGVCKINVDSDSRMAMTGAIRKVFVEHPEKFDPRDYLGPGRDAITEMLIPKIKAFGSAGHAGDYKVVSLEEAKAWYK
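40 nM FBPA preincubated 10 min at RT with compound (up to 57.5 uM final), then substrate plus GAPDH/TPI/NAD/arsenate coupling and diaphorase/resazurin added. Fluorescence read after 20 min at RT, 525/598 nm.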
Numbers without * were called inactive; ? = inconclusive; . = not tested or not shown; [ ] = dose if it differs, or a comment. This is a sample that favours compounds with a hit; in the whole collection about 14% have one here. Unless noted, calls follow the shape of the dose curve; as a rule, active = well fitted curve in the direction sought with a large enough effect; inconclusive = small, poorly fitted or top-dose-only effect, or another doubt; inactive = no such curve, though single readings can be large; an effect the other way counts as inactive or inconclusive. % is scaled to controls: 0 for no effect and ±100 for the full control effect.

SMILES | Sm TGR inh | Pf growth 96h | Pf growth 48h | HCMV antiviral | FBPA Giardia inh
CCOc1ccc(C2C(C(=O)Nc3ccccc3)=C(C)N=c3s/c(=C/c4cccc(OCC(=O)O)c4)c(=O)n32)cc1 (centres undefined) | 8.2% | ? | 0.465µM* | -16.8 | 7.1%
Cc1ccc(/C=C/C(=O)C2C(=O)c3ccccc3C2=O)cc1 | -26.1% | ? | 1.65µM* | 120.7 | 20.8%
COc1ccc(CCNCc2cc(OC)cc(OC)c2)cc1 | . | . | . | -5.4 | .
Cc1ccc(-c2nc(CNC(=O)c3ccco3)cs2)cc1 | ? | ? | 33.2% | -38.4 | .
Cc1nc(C(=O)NNC(=O)c2ccc(Cl)cc2)c(C(F)(F)F)o1 | -3.3% | -22.4% | ? | -1.9 | ?
CCCOc1ccc2[nH]cc(C(=O)O)c(=O)c2c1 | -0.5% | 14.7µM* | 9.5% | 11.7 | 7.3%
Cc1ccc(NC(=O)CN2C(=O)C(c3ccc(F)cc3)=NC23CCCCC3)c(C)c1 | -4.1% | . | . | -35.4 | .
Cc1cc(C)c(NC(=O)Cn2c(=O)n(Cc3ccc(C(=O)NCc4ccco4)cc3)c(=O)c3sccc32)c(C)c1 | -0.8% | . | . | -75.6* | .
O=P(c1ccccc1)(c1ccccc1)c1nc(-c2ccccc2)oc1NCc1ccccc1 | 0.5% | 9.28µM* | 5.86µM* | 27.1 | -6.6%
O=c1c2cn[nH]c2[nH]c(=S)n1-c1ccccc1 | -8.2% | 34.1% | 11.9% | 19.9 | ?
COc1ccccc1NC(=O)/C(C#N)=C/C=C/c1ccco1 | 1.7% | -4.4%[5.75 µM] | 9.8% | 4.3 | -12.5%
COc1ccccc1CN1CCNC(=O)C1CC(=O)NCCC1=CCCCC1 (centres undefined) | ? | ? | ? | -25.2 | -16.9%
COc1ccccc1NC(=O)/C=C\c1ccco1 | 2.51µM* | 8.8% | . | 38.6 | -0.3%
Cc1ncc(C[n+]2csc(CCOP(=O)(O)OP(=O)(O)O)c2C)c(N)n1 | . | -3.2% | -2.1% | . | 3.2%
CN(C)C(=O)C1Cc2ccccc2CN1S(=O)(=O)c1ccc(F)cc1 (centres undefined) | 4.8% | 4.15µM* | 7.7% | -21.6 | 5.9%
CC(=O)Nc1ccc(NC(=O)CN(c2ccc(F)cc2)S(=O)(=O)c2ccc3c(c2)OCCO3)cc1 | -13.0% | 8.28µM* | . | 9.4 | -1.8%
Cc1ccc(/C=C/c2onc(C)c2S(=O)(=O)N2CCC(C(=O)NCC(C)c3ccccc3)CC2)cc1 (centres undefined) | 9.8% | . | . | 10.5 | .
Cc1cc(C)c(OCCCn2ccnc2)c(C)c1 | -0.5% | -18.5% | ? | -3.2 | ?
Cc1ccc(NC(=O)Cn2c(=O)n(CCC(=O)N3CCc4ccccc4C3)c(=O)c3ccccc32)c(C)c1 | -10.2% | . | . | -65.5* | .
O=S(=O)(c1ccccc1)N1N=C(c2ccc(O)cc2)CC1c1ccco1 (centres undefined) | -3.5% | ? | -19.4% | ? | .
COc1ccc(OC)c(NC(=O)CSc2nccn2-c2cc(C)cc(C)c2)c1 | -0.2% | . | . | -5.9 | .
Cc1nnc(N/N=C/c2ccc([N+](=O)[O-])cc2)n1N | 53.4% | 30.8% | 90.3% | 3.4 | 15.8µM*
Cc1ccc(NC(=O)c2ccccc2Br)c(C(=O)c2ccccc2)c1 | 23.5% | . | . | -31.0 | .
COCCCNC(=S)NNC(=O)c1ccccc1Br | -1.9% | 55.4%[1.15 µM] | 1.0% | -13.7 | -0.1%
O=C1c2cccc(OCC(=O)N3CCCc4ccccc43)c2CCN1Cc1cccnc1 | -12.3% | ? | ? | -61.1* | 0.0%
CS(=O)(=O)Nc1ccc(C2=NN(S(=O)(=O)c3ccc(F)cc3)C(c3ccco3)C2)cc1 (centres undefined) | 14.1µM* | 14.0% | 1.0% | -2.9 | -13.3%
O=C(O)CCCC/C=C\C[C@@H](O)/C=C/C=C/C=C\[C@@H](O)CCCC(=O)O | . | . | . | . | 0.1%
CCN(CC)C(=O)CSc1nnc2sc3ccccc3n12 | -31.2% | ? | 28.2% | -9.0 | -7.1%

Source: PubChem BioAssay
